Source: PubChem BioAssay (NCATS)
Activity calls are given as the source filed them. How the calls were made is not given here.

Test system: HIV-1 nucleocapsid protein NCp7 (binding to TG oligonucleotide)
Test: HIV Nucleocapsid (AID 346);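 further: potency is for inhibitors that block NC binding and lower polarization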
Details: HIV-1 NC / fluorescein-TGTGTGTG probe, fluorescence polarization
Procedure, shortened: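 Reagents dispensed (10 nM TG4xF, 100 nM HIV-1 NC), plates spun, compounds pin-transferred, then incubated 1 hr at room temperature before FP imaging. Buffer: Hepes pH 7.5, 250mM NaCl, 1uM ZnCl2, 100 uM TCEP, 5 mM 2-mercaptoethanol.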
Potency means the concentration at half of the fitted maximal effect.

| Compound | Potency |
| --- | --- |
| N#CCCn1c(=O)c(-c2cccs2)nc2cnc(Nc3ccccc3)nc21 | > 20 µM (inactive) |
| O=c1c(-c2ccccc2)nc2cncnc2n1Cc1ccccc1Cl | > 20 µM (inactive) |
| COc1ccc(C(=O)N2CCC3(CC2)CCN(c2ccncc2)CC3)cc1 | > 20 µM (inactive) |
| COc1cccc(-c2nc(NCc3cccnc3)c3ccccc3n2)c1 | > 20 µM (inactive) |
| COc1ccccc1CNc1ccnc(-c2ccoc2)n1 | > 20 µM (inactive) |
| Cn1cccc1C(=O)N1CCC[C@@]2(CCN(c3cccc(-c4ccccc4)c3)C2)C1 | > 20 µM (inactive) |
| CN(C)c1ccc(-c2cncnc2NCc2cccs2)cc1 | > 20 µM (inactive) |
| COc1ccc(NC(=O)N2CCCC3(CCN(C(=O)c4cccn4C)CC3)C2)cc1 | > 4 µM (inactive) |
| COc1ccc(CNc2ccnc(-c3ccc4c(c3)OCO4)n2)c(OC)c1 | > 20 µM (inactive) |
| CCNc1ncc2nc(C)c(=O)n(C[C@H]3CCCO3)c2n1 | > 20 µM (inactive) |
| COc1ccc(-n2c(=O)c(-c3ccc(F)cc3)nc3cnc(OC)nc32)cc1 | > 20 µM (inactive) |
| CN(Cc1ccco1)c1ncnc2ccc(-c3cccnc3)cc12 | > 20 µM (inactive) |
| COc1ccc(CNc2ncncc2-c2cccnc2)c(OC)c1 | > 20 µM (inactive) |
| COc1ccccc1CN1CCC2(CC1)CCN(C(=O)c1ccncc1)CC2 | > 20 µM (inactive) |
| O=c1cnc2cncnc2n1Cc1ccc(F)cc1 | > 20 µM (inactive) |
| O=C(c1csnn1)N1CCC2(CC1)CN(c1ccccn1)C2 | > 20 µM (inactive) |
| Cc1nc2cnc(Nc3ccccc3)nc2n(C[C@H]2CCCO2)c1=O | > 20 µM (inactive) |
| O=c1c(-c2ccc(F)cc2)nc2cnc(N3CCOCC3)nc2n1-c1ccccc1 | > 20 µM (inactive) |
| CN(C)Cc1ccccc1-c1cc(-n2ccnc2)ncn1 | > 20 µM (inactive) |
| CN(C)Cc1ccccc1-c1nc(N2CCOCC2)c2ccccc2n1 | > 20 µM (inactive) |

| Compound | Potency |
| --- | --- |
| Cn1cccc1C(=O)N1CCC2(CC1)CCN(c1ccccn1)CC2 | > 20 µM (inactive) |
| CN(C)c1ccc(-c2cncnc2NCc2ccccc2)cc1 | > 20 µM (inactive) |
| CCNc1ncc2nc(-c3ccccc3)c(=O)n(C[C@H]3CCCO3)c2n1 | > 20 µM (inactive) |
| CN(C)Cc1ccccc1-c1ccc2ncnc(NCc3ccccc3)c2c1 | > 20 µM (inactive) |
| COc1cccc(-c2nc(NCc3ccc(OC)cc3OC)c3ccccc3n2)c1 | > 20 µM (inactive) |
| CN1CCC2(CC1)CCN(C(=O)c1cc(C(F)(F)F)cc(C(F)(F)F)c1)CC2 | > 20 µM (inactive) |
| Cc1noc(C)c1-c1nccc(NCc2cccnc2)n1 | > 20 µM (inactive) |
| COCCn1c(=O)c(C)nc2cncnc21 | > 20 µM (inactive) |
| c1cncc(CNc2ncncc2-c2ccc3c(c2)OCO3)c1 | > 20 µM (inactive) |
| COc1ccccc1CNc1ccnc(-c2cccc(NS(C)(=O)=O)c2)n1 | > 20 µM (inactive) |
| CNc1ncnc2ccc(-c3ccccc3C#N)cc12 | > 20 µM (inactive) |
| CN(C)Cc1ccccc1-c1ccc2ncnc(NC3CCNCC3)c2c1 | > 20 µM (inactive) |
| N#Cc1cccc(-c2nc3cnc(N4CCOCC4)nc3n(C3CC3)c2=O)c1 | > 20 µM (inactive) |
| O=c1c(-c2ccc(F)cc2)nc2cncnc2n1Cc1ccccc1 | > 20 µM (inactive) |
| CN(C)c1cc(-c2cccc(NS(C)(=O)=O)c2)ncn1 | > 20 µM (inactive) |
| COc1ccccc1CCn1c(=O)c(-c2ccc(F)cc2)nc2cncnc21 | > 20 µM (inactive) |
| CS(=O)(=O)N1CCC[C@@]2(CCN(C(=O)Nc3cccc(C#N)c3)C2)C1 | > 20 µM (inactive) |
| CN(Cc1ccco1)c1ccnc(-c2cccc(C#N)c2)n1 | > 20 µM (inactive) |
| CN(C)c1ccc(-c2nc(N3CCNCC3)c3ccccc3n2)cc1 | > 20 µM (inactive) |
